Dicer processing = inhibitors of Dicer pre-microRNA processing, primary screen, biochemical, cat-ELCCA, chemiluminescence. Endoribonuclease Dicer (Homo sapiens), Q9UPY3. cat-ELCCA pre-miR-21 Dicer processing; hits give high values. z-score at 25 µM. 47,000 compounds, 6% hits. AID 1347074, 2019; in the data active = z-score above about 3, passing the limit was not always enough;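 note: plate controls were vehicle for no effect and no enzyme for full effect; higher signal means more uncleaved substrate so more Dicer inhibition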
* = called active by the depositor. Many of the other results were omitted from the sample, so hits are more common in it than they were.

What do the screens show for `CCCCCCc1c(O)nc(SCC(=O)O)[nH]c1=O`?
Dicer processing: 5.7*

How did Cc1nc2ccccn2c1-c1csc(Nc2ccc(S(N)(=O)=O)cc2)n1 do in these assays?
Dicer processing: 4.3*

What do the screens show for `S=C(Nc1ccccc1)N1N=C2c3ccccc3CCC2C1c1ccc(Cl)cc1` (stereo not drawn)?
Dicer processing: -2.2

How did O=C(O)/C=C/C(=O)NCc1ccc(F)cc1 do in these assays?
Dicer processing: -0.86

How did O=C1OC(c2ccc(F)cc2)/C(=C(/O)c2ccccc2)C1=O (stereo not drawn) do in these assays?
Dicer processing: 1.3

What do the screens show for `Cn1ncc(C(=O)O)c1NNC(=O)CCC(=O)O`?
Dicer processing: -0.05

How did Cc1ccc(CNc2ccc(N3CCOCC3)c(Cl)c2)s1 do in these assays?
Dicer processing: 1.4

What do the screens show for `Cc1ccc(C(=O)Oc2cccc(C3C4=C(Nc5c3c(=O)[nH]c(=O)n5C)c3ccccc3C4=O)c2)cc1` (stereo not drawn)?
Dicer processing: 0.21

How did O=C(CSc1nnnn1-c1ccccc1)Nc1nsc(-c2ccc(Cl)cc2)n1 do in these assays?
Dicer processing: 2.4

What do the screens show for `O=C(O)CCC(=O)c1ccc(Cl)cc1`?
Dicer processing: -0.17

How did CCOc1ccc(OCc2ccc(C(=O)NC(C)(C)C)o2)cc1 do in these assays?
Dicer processing: 3.4*

Results for CCOC(=O)c1c(O)c(O)c(C(=O)OCC)n1-c1ccccc1 ?
Dicer processing: -0.94

How did O=C1C2C3CC4C5C3C1C5C1(OCCO1)C42 (stereo not drawn) do in these assays?
Dicer processing: -0.69

What do the screens show for `Cc1ccc(CNc2nc3ccccc3n2CCN2CCOCC2)cc1`?
Dicer processing: 1.6

What do the screens show for `CC1CC2(CC(C)(c3csc(Nc4ccccc4)n3)OC2=O)C(=O)O1` (stereo not drawn)?
Dicer processing: 4.9*

Results for CCCOc1ccc(C2c3c(oc4ccccc4c3=O)C(=O)N2Cc2ccc3c(c2)OCO3)cc1 (stereo not drawn) ?
Dicer processing: 0.26

What do the screens show for `O=C1SC(Nc2ccc(Br)cc2)C(=O)N1c1ccccc1` (stereo not drawn)?
Dicer processing: 0.16

What do the screens show for `CCc1nnc2sc(-c3cc(C)nc4ccccc34)nn12`?
Dicer processing: -1.1

Results for COc1ccc2c(c1)c(=O)oc1c(C)c(OCC(=O)OC(C)C)ccc12 ?
Dicer processing: 0.76

Results for CCOC(=O)/C(C#N)=C/c1cccc2ccccc12 ?
Dicer processing: -0.37

What do the screens show for `CC(=O)N(O)CC(=O)Nc1ccccc1C(=O)c1ccccc1`?
Dicer processing: 0.94

How did Cc1ccc(C2c3c(oc4ccc(F)cc4c3=O)C(=O)N2CCCN2CCOCC2)cc1 (stereo not drawn) do in these assays?
Dicer processing: 1.1

What do the screens show for `Cc1ccc(OCCn2c(SCCO)nc3ccccc32)cc1`?
Dicer processing: 0.65

What do the screens show for `O=C(CN1c2cccc3cccc(c23)S1(=O)=O)Nc1ccc(F)cc1F`?
Dicer processing: 0.59

What do the screens show for `Cc1cccc(Cl)c1/C=N/NC(=O)Cc1csc(-c2ccccc2)n1`?
Dicer processing: -0.38

What do the screens show for `O=C(c1nc2ncccn2n1)N1CCN(C(c2ccccc2)c2ccccc2)CC1`?
Dicer processing: -1.1

What do the screens show for `Nc1ccccc1NC(=O)c1ccccc1O`?
Dicer processing: 0.52

Results for Clc1ccccc1C1CC(c2ccco2)n2ncnc2N1 (stereo not drawn) ?
Dicer processing: -1.2

How did CCOCCOC(=O)COc1ccc2c(=O)c(Oc3cc(C)ccc3C)coc2c1 do in these assays?
Dicer processing: 3.4*

How did CCCCCCCC1C(=O)N(S(=O)(=O)c2ccccc2Cl)N=C1C (stereo not drawn) do in these assays?
Dicer processing: 35

How did CN1c2ccsc2C(=O)/C(=C\Nc2ncccn2)S1(=O)=O do in these assays?
Dicer processing: -0.34

How did Cc1ccc(C2Nn3c(C)nnc3SC2C(=O)Nc2ccc(C)cc2C)cc1 (stereo not drawn) do in these assays?
Dicer processing: -0.26

What do the screens show for `CCOC(=O)N1CCC(N2CCN(S(=O)(=O)c3ccc(OC)cc3)CC2)CC1`?
Dicer processing: 0.1

Results for CC12CCC3c4ccc(N)cc4CCC3C1CCC2=O (stereo not drawn) ?
Dicer processing: 2.3

What do the screens show for `Clc1ccc(N2CCN(C3=Cc4ccccc4C3)CC2)cc1Cl`?
Dicer processing: -1.9

What do the screens show for `NS(=O)(=O)c1ccc(CCNS(=O)(=O)c2ccc(Cl)cc2)cc1`?
Dicer processing: 3.4*

How did COC(=O)C1=C(C)NC2=C(C(=O)CCC2)C1c1ccc(C#Cc2ccccc2)s1 (stereo not drawn) do in these assays?
Dicer processing: 3.1*

Results for COC(=O)c1ccccc1N1C(=O)C2C3c4ccccc4C(c4ccccc43)C2C1=O (stereo not drawn) ?
Dicer processing: 4.2*

What do the screens show for `CC(C)C(=O)N(c1ccc2oc(=O)sc2c1)S(=O)(=O)c1ccc(F)cc1`?
Dicer processing: -3.1

What do the screens show for `CCOc1ccc(C2C(C(=O)OCCOC)=C(C)NC3=C2C(=O)CC(C)(C)C3)cc1` (stereo not drawn)?
Dicer processing: 0.7

Results for Cn1cccc1CNCCc1ccc(S(N)(=O)=O)cc1 ?
Dicer processing: 2.3

Results for CC1CCCCN1C(=O)C1c2ccccc2Oc2ccccc21 (stereo not drawn) ?
Dicer processing: 1

What do the screens show for `C=C(C)Cn1c(NCCCN2CCOCC2)nc2c1c(=O)[nH]c(=O)n2C`?
Dicer processing: -0.11

Results for COc1cccc(OCc2nc(-c3ccc(Cl)cc3)no2)c1 ?
Dicer processing: -3.6

What do the screens show for `O=S(=O)(Oc1c(Cl)cccc1Cl)c1cc(Br)c(Br)s1`?
Dicer processing: -0.24

What do the screens show for `CSc1nn(-c2ccccc2)cc1/C(N)=N/OC(=O)Nc1ccccc1`?
Dicer processing: 3.7

Results for O=C(CCCC(=O)c1ccccc1)c1ccccc1 ?
Dicer processing: -2.2

What do the screens show for `CC(C)NC(=O)CSc1nnc(-c2ccc3ncccc3c2)n1C`?
Dicer processing: 3.1*

What do the screens show for `COc1ccc(OC)c(/C=C(\C#N)C(N)=O)c1`?
Dicer processing: -0.69

Results for O=c1c2c(n3nnnc3n1Cc1ccccc1)-c1ccccc1CC21CCCCC1 ?
Dicer processing: 3.2*

What do the screens show for `O=C(c1nc2nc(-c3ccc(Cl)cc3)cc(C(F)(F)F)n2n1)N1CCOCC1`?
Dicer processing: 2.8

What do the screens show for `Cc1nc(SCc2c(F)cccc2Cl)[nH]c(=O)c1C`?
Dicer processing: -0.59

How did CCCCCN1C(=O)c2cccc3cccc(c23)C1=O do in these assays?
Dicer processing: -0.15

How did CCOC(=O)c1sc2nc(C)cc(C)c2c1N do in these assays?
Dicer processing: -1.2

What do the screens show for `C#CCOC(=O)Nc1ccc(OCCOC)nc1`?
Dicer processing: 2.6

What do the screens show for `CN(CCc1ccccn1)Cc1ccc(Cl)cc1`?
Dicer processing: 3.7*

Results for COc1cc(C2SCCS2)cc(Br)c1OS(=O)(=O)c1cc(Cl)cc(Cl)c1 ?
Dicer processing: -0.68

Results for OC1(c2ccc(Cl)cc2)CCN(Cc2cn[nH]c2-c2ccc(F)cc2)CC1 ?
Dicer processing: -0.13

Results for OCCN(CCO)c1ncnc2c1sc1nc(N3CCOCC3)c3c(c12)CCCC3 ?
Dicer processing: -0.37

Source: PubChem BioAssay
